This is an account of results in PubChem BioAssay (EPA / NIEHS).

Results filed as inconclusive are left out. The source made the active and inactive calls. Rule for the calls: active = hit-call score of the fitted dose curve at least 0.9, where 1 is the maximum; inconclusive = response in the unintended direction; inactive = score below 0.9.

Assay [1] has as its target human Histamine 1 Receptor (H1), HRH1 (gene 3269) (UniProt P35367). Description: NVS_GPCR_hH1: NovaScreen (NVS) G Protein-Coupled Receptor Assay for human Histamine 1 Receptor (H1) (AID 2283268). In short, it runs like this:
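Cell-free radioligand displacement at human H1 receptor, 1 h, filter scintillation counting; primary screen 25 uM in duplicate, hits in concentration series; loss of binding fitted vs DMSO.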

Assay [2] addresses D(1A) dopamine receptor (Homo sapiens) (UniProt P21728). As to the kind of experiment: NVS_GPCR_hDRD1: NovaScreen (NVS) G Protein-Coupled Receptor Assay for human Dopamine Receptor D1 (DRD1) (AID 2283269). An outline of the steps:
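Cell-free competition with radioligand, filter-trapped and scintillation-counted 1 h post-dose, using HEK293-derived human D1 preparation. Duplicate single-point testing at 25 uM first, then concentration series for actives; DMSO served as baseline, loss-of-signal scored.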

For assay [3], the target named is human Neurokinin, NK2 Receptor, TACR2 (gene 6865) (UniProt P21452). Description: NVS_GPCR_hNK2: NovaScreen (NVS) G Protein-Coupled Receptor Assay for human Neurokinin, NK2 Receptor (AID 2283278).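 Note: actives reduce bound radioligand signal relative to DMSO baseline.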 An outline of the steps: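 Cell-free radioligand binding using receptor protein extracted from CHO cells; readings taken 4 hours after chemical dosing by filter-based scintillation counting. Primary screen ran single concentration (25 uM) in duplicate; actives followed up in concentration series, loss-of-signal versus DMSO baseline.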
Sequence of human Neurokinin, NK2 Receptor, TACR2 (gene 6865) (P21452 whole entry, looked up): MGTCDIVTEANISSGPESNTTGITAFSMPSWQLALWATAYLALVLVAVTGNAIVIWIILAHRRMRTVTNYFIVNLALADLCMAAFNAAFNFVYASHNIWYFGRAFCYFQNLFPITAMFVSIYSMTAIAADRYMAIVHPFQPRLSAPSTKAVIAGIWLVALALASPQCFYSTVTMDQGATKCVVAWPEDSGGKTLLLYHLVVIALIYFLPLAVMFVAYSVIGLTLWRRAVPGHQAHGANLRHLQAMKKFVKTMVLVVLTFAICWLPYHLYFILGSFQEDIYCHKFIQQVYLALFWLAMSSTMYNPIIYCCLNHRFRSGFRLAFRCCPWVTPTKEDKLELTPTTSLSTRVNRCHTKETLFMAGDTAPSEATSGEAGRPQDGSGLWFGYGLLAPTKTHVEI

The target in assay [4] is human Opioid Receptor Delta 1 (Opiate D1), OPRD1 (gene 4985) (UniProt P41143). Description: NVS_GPCR_hOpiate_D1: NovaScreen (NVS) G Protein-Coupled Receptor Assay for human Opioid Receptor Delta 1 (Opiate D1) (AID 2283280). An outline of the steps: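 Radioligand displacement on membranes from CHO cells expressing the receptor, read by filter scintillation counting 1 h after dosing. Duplicate single-point screen at 25 uM, then concentration series for actives; loss of signal versus DMSO.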

Assay [5] addresses human Thromboxane A2 Receptor (TXA2), TBXA2R (gene 6915) (UniProt P21731). Description: NVS_GPCR_hTXA2: NovaScreen (NVS) G Protein-Coupled Receptor Assay for human Thromboxane A2 Receptor (TXA2) (AID 2283282).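 Note: actives reduce bound radioligand signal relative to DMSO baseline.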 An outline of the steps:
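Screening ran at 25 uM in duplicate, with concentration series for confirmed actives. Each test measures radioligand binding to human platelet protein after 1 h, cell-free, using filter-based scintillation detection of signal loss relative to DMSO.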

The target in assay [6] is human Dopamine Receptor D2 (DRD2), DRD2 (gene 1813) (UniProt P14416). Description: NVS_GPCR_hDRD2s: NovaScreen (NVS) G Protein-Coupled Receptor Assay for human Dopamine Receptor D2 (DRD2) (AID 2283266). An outline of the steps:
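Radioligand displacement used human DRD2 membranes extracted from CHO cells and was read by filter-based scintillation counting after 1.5 hours. Primary screening was in duplicate at 25 uM. Loss of signal versus DMSO was fitted, with concentration series in follow-up.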

For assay [7], the target named is Muscarinic acetylcholine receptor M2 (Homo sapiens) (UniProt P08172). As to the kind of experiment: NVS_GPCR_hM2: NovaScreen (NVS) G Protein-Coupled Receptor Assay for human Muscarinic, M2 Receptor (AID 2283273). An outline of the steps:
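Cell-free radioligand binding using membranes from CHO cells expressing the receptor; filter-based scintillation counting after 1 hour of compound exposure. Loss of specific binding relative to DMSO baseline; primary screen at 25 uM in duplicate, actives then run in concentration series.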

In assay [8] the target is Muscarinic acetylcholine receptor M5 (Homo sapiens) (UniProt P08912). As to the kind of experiment: NVS_GPCR_hM5: NovaScreen (NVS) G Protein-Coupled Receptor Assay for human Muscarinic, M5 Receptor (AID 2283275). In short, it runs like this: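 Radioligand displacement on CHO-derived membrane preparations, 1 h, filter-based scintillation counting. Single-concentration duplicate screen at 25 uM; hits (e.g. 30% inhibition) retested in singleton concentration-response up to 50 uM. Loss of binding fitted versus DMSO.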
Sequence of Muscarinic acetylcholine receptor M5 (Homo sapiens) (P08912 whole entry, looked up): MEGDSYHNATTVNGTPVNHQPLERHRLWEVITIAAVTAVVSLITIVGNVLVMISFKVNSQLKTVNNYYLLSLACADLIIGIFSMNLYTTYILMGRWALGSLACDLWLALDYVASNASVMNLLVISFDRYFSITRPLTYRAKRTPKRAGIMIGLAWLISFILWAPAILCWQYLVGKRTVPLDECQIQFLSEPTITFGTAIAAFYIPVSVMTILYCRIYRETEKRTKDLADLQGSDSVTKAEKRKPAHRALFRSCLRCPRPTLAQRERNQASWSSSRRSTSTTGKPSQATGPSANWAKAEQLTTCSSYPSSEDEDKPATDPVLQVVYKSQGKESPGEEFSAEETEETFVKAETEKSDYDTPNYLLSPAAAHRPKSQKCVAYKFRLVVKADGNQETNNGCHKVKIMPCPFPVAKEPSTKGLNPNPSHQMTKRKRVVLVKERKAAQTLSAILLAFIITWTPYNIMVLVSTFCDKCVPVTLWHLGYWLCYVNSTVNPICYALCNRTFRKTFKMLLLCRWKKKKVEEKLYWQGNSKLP

The target in assay [9] is human Orphanin, Opioid Related Nociceptin Receptor 1 (ORL1), OPRL1 (gene 4987) (UniProt P41146). Description: NVS_GPCR_hORL1: NovaScreen (NVS) G Protein-Coupled Receptor Assay for human Orphanin, Opioid Related Nociceptin Receptor 1 (ORL1) (AID 2283283). An outline of the steps: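 Filter-based radioligand displacement with receptor extracted from HEK293 cells, read 1 hour after dosing by scintillation counting. Duplicate single-point screen at 25 uM; qualifying chemicals then run in concentration-response to 50 uM, analysed relative to DMSO.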

Assay [10] deals with Muscarinic acetylcholine receptor M1 (Homo sapiens) (UniProt P11229). Description: NVS_GPCR_hM1: NovaScreen (NVS) G Protein-Coupled Receptor Assay for human Muscarinic, M1 Receptor (AID 2283270). In short, it runs like this: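 Cell-free radioligand displacement using membrane protein extracted from CHO cells, read by filter-based scintillation counting 1 h after dosing. Loss of bound signal fitted versus DMSO; primary screen single concentration 25 uM in duplicate, actives followed by concentration series.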
Sequence of Muscarinic acetylcholine receptor M1 (Homo sapiens) (P11229 whole entry, looked up): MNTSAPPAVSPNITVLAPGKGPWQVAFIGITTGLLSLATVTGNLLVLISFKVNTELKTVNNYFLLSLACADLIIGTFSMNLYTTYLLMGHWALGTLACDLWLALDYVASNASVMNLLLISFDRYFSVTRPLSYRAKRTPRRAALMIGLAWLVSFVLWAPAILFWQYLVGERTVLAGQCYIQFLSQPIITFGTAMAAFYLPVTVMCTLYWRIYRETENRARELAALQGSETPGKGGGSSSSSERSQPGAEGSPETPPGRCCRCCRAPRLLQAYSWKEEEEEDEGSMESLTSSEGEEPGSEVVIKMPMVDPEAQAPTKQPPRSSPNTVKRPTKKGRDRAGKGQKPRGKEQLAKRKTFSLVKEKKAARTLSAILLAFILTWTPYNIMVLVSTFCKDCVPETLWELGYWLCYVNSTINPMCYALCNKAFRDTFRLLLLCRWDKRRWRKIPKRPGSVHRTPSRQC

The target in assay [11] is human Leukotriene B4 Receptor 1 (LTB4-BLT1), LTB4R (gene 1241) (UniProt Q15722). Description: NVS_GPCR_hLTB4_BLT1: NovaScreen (NVS) G Protein-Coupled Receptor Assay for human Leukotriene B4 Receptor 1 (LTB4-BLT1) (AID 2283271). An outline of the steps: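 Radioligand displacement binding on receptor extracted from human neutrophils, cell-free, 1 h after dosing; filter-based scintillation counting. Primary screen in duplicate at 25 uM, actives retested in concentration-response up to 50 uM; loss of signal versus DMSO.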

Assay [12] concerns the target Muscarinic acetylcholine receptor M3 (Homo sapiens) (UniProt P20309). As to the kind of experiment: NVS_GPCR_hM3: NovaScreen (NVS) G Protein-Coupled Receptor Assay for human Muscarinic, M3 Receptor (AID 2283272). An outline of the steps:
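Radioligand displacement binding on human M3 receptor in CHO-derived membranes, 1 h incubation, filter-based scintillation counting. Primary screen in duplicate at 25 uM; actives followed up in concentration series; loss of signal versus DMSO.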

Assay [13] concerns the target human Endothelin Receptor Type B (ETB), EDNRB (gene 1910) (UniProt P24530). As to the kind of experiment: NVS_GPCR_hETB: NovaScreen (NVS) G Protein-Coupled Receptor Assay for human Endothelin Receptor Type B (ETB) (AID 2283267). In short, it runs like this:
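Human astrocytoma cell membranes; radioligand competitive binding read by filter scintillation counting 4 hours after dosing. Single-concentration duplicate screen at 25 uM, then singleton concentration-response up to 50 uM; loss of signal versus DMSO.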

The target of assay [14] is human Neurotensin Receptor (NTS), NTSR1 (gene 4923) (UniProt P30989). As to the kind of experiment: NVS_GPCR_hNTS: NovaScreen (NVS) G Protein-Coupled Receptor Assay for human Neurotensin Receptor (NTS) (AID 2283279). An outline of the steps:
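Radioligand displacement on human NTSR1 protein from CHO cells, cell-free, 1 h, filter-based scintillation counting. Primary screen at 25 uM in duplicate; hits rerun in concentration-response up to 50 uM.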

Assay [15] addresses human Dopamine Receptor D4.4 (DRD4.4), DRD4 (gene 1815) (UniProt P21917). Description: NVS_GPCR_hDRD4.4: NovaScreen (NVS) G Protein-Coupled Receptor Assay for human Dopamine Receptor D4.4 (DRD4.4) (AID 2283264). In short, it runs like this:
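Radioligand displacement on human DRD4.4 from CHO-derived membranes, 1 hour incubation, bound counts read by filtration and scintillation. Primary screen in duplicate at 25 uM; actives followed up in concentration series.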

In assay [16] the target is Neuropeptide Y receptor type 2 (Homo sapiens) (UniProt P49146). Description: NVS_GPCR_hNPY2: NovaScreen (NVS) G Protein-Coupled Receptor Assay for human Neuropeptide Receptor Y2 (NPY2) (AID 2283277). In short, it runs like this:
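Radioligand binding on membranes extracted from SK-N-MC cells, cell-free, read 1 h after dosing by filter-based scintillation counting. Loss of signal vs DMSO. Primary screen in duplicate at 25 uM; actives followed up in concentration-response up to 50 uM.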

Assay [17] addresses human Adrenergic, Beta 3 Receptor (Adrb3), ADRB3 (gene 155) (UniProt P13945). Description: NVS_GPCR_hAdrb3: NovaScreen (NVS) G Protein-Coupled Receptor Assay for human Adrenergic, Beta 3 Receptor (Adrb3) (AID 2283262). An outline of the steps:
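Membranes from SK-N-MC cells pretreated with isoproterenol and 8-bromo-cAMP were used in a radioligand competitive displacement binding assay. Binding was read by filter-based scintillation counting 1 hour after dosing. Primary screening was in duplicate at 25 uM, with concentration series in follow-up.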

In assay [18] the target is human Neuropeptide Receptor Y1 (NPY1), NPY1R (gene 4886) (UniProt P25929). Description: NVS_GPCR_hNPY1: NovaScreen (NVS) G Protein-Coupled Receptor Assay for human Neuropeptide Receptor Y1 (NPY1) (AID 2283276). In short, it runs like this:
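Cell-free radioligand binding using receptor extracted from SK-N-MC cells, 1 h incubation, filter-based scintillation counting. Primary screen single concentration 25 uM in duplicate; actives followed in concentration series. Loss of bound signal scored versus DMSO.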

Sequence of human Thromboxane A2 Receptor (TXA2), TBXA2R (gene 6915) (P21731 whole entry, looked up): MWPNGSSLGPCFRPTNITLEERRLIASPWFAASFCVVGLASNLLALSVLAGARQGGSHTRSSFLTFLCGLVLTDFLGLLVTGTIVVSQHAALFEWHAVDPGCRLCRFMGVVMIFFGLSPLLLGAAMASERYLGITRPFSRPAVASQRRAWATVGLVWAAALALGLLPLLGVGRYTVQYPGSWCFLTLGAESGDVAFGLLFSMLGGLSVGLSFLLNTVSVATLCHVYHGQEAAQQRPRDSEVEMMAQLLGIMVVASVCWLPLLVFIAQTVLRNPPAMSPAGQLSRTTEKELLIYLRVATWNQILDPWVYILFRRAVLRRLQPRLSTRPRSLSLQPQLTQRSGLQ
Sequence of D(1A) dopamine receptor (Homo sapiens) (P21728 whole entry, looked up): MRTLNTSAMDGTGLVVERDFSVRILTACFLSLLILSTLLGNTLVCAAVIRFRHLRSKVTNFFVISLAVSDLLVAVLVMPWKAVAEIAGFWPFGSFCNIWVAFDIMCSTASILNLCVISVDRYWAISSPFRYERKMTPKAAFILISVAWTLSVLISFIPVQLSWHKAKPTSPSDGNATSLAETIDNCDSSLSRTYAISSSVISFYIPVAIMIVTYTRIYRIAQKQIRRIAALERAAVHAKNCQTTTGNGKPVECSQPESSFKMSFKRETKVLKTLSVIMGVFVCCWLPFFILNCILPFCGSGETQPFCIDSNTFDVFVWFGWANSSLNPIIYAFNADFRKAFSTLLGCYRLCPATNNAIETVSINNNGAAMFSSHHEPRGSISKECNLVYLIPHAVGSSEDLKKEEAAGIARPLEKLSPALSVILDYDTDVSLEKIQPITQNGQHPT
Sequence of human Dopamine Receptor D2 (DRD2), DRD2 (gene 1813) (P14416 whole entry, looked up): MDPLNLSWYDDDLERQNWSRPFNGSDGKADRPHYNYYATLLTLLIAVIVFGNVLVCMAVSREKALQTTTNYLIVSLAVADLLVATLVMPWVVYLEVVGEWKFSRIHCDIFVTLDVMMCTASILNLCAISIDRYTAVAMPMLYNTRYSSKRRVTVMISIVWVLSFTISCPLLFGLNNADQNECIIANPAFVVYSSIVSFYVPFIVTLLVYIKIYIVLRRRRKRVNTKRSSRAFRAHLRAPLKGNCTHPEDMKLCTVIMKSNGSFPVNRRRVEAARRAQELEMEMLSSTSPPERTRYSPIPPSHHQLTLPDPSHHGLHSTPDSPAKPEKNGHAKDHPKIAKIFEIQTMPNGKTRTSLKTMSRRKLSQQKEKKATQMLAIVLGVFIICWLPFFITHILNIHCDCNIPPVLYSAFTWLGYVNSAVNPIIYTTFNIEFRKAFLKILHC
Sequence of human Histamine 1 Receptor (H1), HRH1 (gene 3269) (P35367 whole entry, looked up): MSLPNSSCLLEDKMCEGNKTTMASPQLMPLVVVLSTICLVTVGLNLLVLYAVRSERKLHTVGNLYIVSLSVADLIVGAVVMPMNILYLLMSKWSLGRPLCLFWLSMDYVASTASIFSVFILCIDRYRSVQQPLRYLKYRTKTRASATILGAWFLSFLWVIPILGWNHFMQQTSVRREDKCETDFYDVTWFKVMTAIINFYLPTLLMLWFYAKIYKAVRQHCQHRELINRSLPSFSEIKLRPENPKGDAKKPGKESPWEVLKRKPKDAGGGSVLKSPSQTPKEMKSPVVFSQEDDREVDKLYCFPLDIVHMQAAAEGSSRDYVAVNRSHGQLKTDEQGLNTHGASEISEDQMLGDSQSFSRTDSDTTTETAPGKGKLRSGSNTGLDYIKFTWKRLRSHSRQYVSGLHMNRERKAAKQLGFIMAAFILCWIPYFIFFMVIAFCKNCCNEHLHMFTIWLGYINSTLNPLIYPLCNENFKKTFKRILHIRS
Sequence of Muscarinic acetylcholine receptor M2 (Homo sapiens) (P08172 whole entry, looked up): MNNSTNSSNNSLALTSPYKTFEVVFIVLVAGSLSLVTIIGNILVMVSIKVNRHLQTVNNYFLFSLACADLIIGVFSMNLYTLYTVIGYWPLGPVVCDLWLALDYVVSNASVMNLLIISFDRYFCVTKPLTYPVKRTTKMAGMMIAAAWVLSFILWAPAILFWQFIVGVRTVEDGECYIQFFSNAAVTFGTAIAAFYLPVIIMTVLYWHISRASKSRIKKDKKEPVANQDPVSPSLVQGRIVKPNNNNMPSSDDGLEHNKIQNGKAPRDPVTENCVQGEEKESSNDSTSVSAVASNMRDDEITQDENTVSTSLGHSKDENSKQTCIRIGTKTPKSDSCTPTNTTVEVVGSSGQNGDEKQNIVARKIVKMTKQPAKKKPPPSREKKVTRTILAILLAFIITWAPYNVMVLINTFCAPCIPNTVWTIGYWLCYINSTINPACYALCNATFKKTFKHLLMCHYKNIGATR
Sequence of Neuropeptide Y receptor type 2 (Homo sapiens) (P49146 whole entry, looked up): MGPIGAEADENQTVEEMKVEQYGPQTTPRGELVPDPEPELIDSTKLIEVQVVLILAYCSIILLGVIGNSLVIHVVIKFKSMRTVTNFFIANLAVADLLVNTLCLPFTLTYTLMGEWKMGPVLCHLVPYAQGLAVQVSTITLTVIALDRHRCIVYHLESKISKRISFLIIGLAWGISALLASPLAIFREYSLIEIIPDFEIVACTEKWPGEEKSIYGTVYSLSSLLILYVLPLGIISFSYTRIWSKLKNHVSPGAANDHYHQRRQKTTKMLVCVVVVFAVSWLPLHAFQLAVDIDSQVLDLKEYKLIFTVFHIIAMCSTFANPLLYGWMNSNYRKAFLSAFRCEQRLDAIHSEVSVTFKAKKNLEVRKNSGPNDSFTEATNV
Sequence of human Endothelin Receptor Type B (ETB), EDNRB (gene 1910) (P24530 whole entry, looked up): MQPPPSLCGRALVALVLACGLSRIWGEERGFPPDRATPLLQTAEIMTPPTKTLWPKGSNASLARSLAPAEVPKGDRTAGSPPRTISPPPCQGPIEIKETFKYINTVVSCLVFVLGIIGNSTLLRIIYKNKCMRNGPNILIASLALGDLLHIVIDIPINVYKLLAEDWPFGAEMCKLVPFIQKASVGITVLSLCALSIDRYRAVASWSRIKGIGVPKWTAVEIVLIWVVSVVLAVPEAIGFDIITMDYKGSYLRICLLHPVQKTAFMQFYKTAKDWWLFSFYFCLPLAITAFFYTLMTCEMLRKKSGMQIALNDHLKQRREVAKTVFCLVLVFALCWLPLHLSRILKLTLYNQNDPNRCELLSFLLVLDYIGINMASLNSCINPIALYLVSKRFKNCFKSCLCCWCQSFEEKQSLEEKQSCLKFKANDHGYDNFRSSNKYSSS
Sequence of human Dopamine Receptor D4.4 (DRD4.4), DRD4 (gene 1815) (P21917 whole entry, looked up): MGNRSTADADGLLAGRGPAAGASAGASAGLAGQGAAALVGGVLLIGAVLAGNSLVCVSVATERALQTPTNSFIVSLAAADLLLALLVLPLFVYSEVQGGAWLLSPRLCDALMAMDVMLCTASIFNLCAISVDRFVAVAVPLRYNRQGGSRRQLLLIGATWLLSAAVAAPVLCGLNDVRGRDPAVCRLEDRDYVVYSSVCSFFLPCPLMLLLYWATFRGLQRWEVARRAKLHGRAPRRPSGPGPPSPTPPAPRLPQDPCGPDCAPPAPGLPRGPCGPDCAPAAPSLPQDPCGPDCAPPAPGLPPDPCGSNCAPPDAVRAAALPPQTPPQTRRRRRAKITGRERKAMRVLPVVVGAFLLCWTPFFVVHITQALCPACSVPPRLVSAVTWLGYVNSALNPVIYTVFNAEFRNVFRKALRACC

As to `CCOc1cccc(-n2cc(C(=O)N3CCN(c4cc(C(=O)O)c5ccccc5c4)CC3)nc2-c2ccc(C)cc2)c1`, the AC50 in assay [1] was 23.8 µM (active); in assay [2] it was 17.1 µM (active); in [3], 7.6 µM (active); in assay [4], 9.02 µM (active); in assay [5], 6.65 µM (active).

As for `Cc1c(-c2cccnc2)c2ccccc2n1CCCCC(=O)O`, the AC50 in assay [5] is 5.82 µM (active).

For the molecule `CNS(=O)(=O)c1cc(C(=O)N2CCC(CCN3C4CCC3CC(n3c(C)nc5ccccc53)C4)(c3cccc(F)c3)CC2)c(Cl)cc1F` (stereo unspecified), the half-maximal activity concentration (AC50) was 8.72 µM (active) in assay [6], 15.8 µM (active) in assay [2], 9.16 µM (active) in assay [7] and 1.71 µM (active) in assay [3]. Further, the outcome in assay [8] and in assay [9] was inactive.

On to `O=P(OC(CCl)CCl)(OC(CCl)CCl)OC(CCl)CCl`, for which the AC50 was 19.8 µM (active) in [1] and 12.5 µM (active) in [3]. Moreover, the result in [2] and in assay [5] was inactive.

On to `CCCN(C1CCN(C(=O)C2CCNCC2)CC1)[C@@H]1CCc2ccc(OC)cc2C1`, for which the AC50 was 18.8 µM (active) in assay [6]; 12.1 µM (active) in assay [1]; 0.00229 µM (active) in assay [10]; 0.00453 µM (active) in [12]; 0.00539 µM (active) in [7]; 0.0807 µM (active) in assay [8]. Also, the call in assay [11] was inactive.

Regarding `CCCCC(CC)COC(=O)CCCCCCCCC(=O)OCC(CC)CCCC` (stereo unspecified), the call in [13] was inactive.

In the case of `Cc1ccc(C)c(O)c1`, in assay [14], the AC50 is 9.84 µM (active).

Turning to `O=C(OC[C@H]1O[C@@H](OC(=O)c2cc(O)c(O)c(OC(=O)c3cc(O)c(O)c(O)c3)c2)[C@H](OC(=O)c2cc(O)c(O)c(OC(=O)c3cc(O)c(O)c(O)c3)c2)[C@@H](OC(=O)c2cc(O)c(O)c(OC(=O)c3cc(O)c(O)c(O)c3)c2)[C@@H]1OC(=O)c1cc(O)c(O)c(OC(=O)c2cc(O)c(O)c(O)c2)c1)c1cc(O)c(O)c(OC(=O)c2cc(O)c(O)c(O)c2)c1`, the result in assay [2] and in assay [5] was inactive.

Regarding `Cc1[nH]cnc1C[C@H]1CCc2c(C)c3ccccc3n2C1=O`, the half-maximal activity concentration (AC50) in assay [15] was 18.4 µM (active); in assay [6] it was 0.979 µM (active); in assay [1], 4.88 µM (active); in assay [12], 15.5 µM (active); in assay [8] it was 11.9 µM (active). Besides, the outcome in [13], in assay [10], in assay [11] and in assay [3] was inactive.

On to `CC(C)=CCCC(C)=CC=O`, for which the call in assay [3] was inactive.

Consider `CC(C)c1cccc(C(C)C)c1N1C(=O)c2ccc(O)cc2C1=O`, for which the result in assay [16] was inactive. Further, the concentration at half-maximal activity (AC50) in assay [5] was 7.4 µM (active).

Regarding `CC(C)CC(C)(O)C#CC(C)(O)CC(C)C` (stereo unspecified), the outcome in assay [17] was inactive.

For `O=C(O)CC(O)C(=O)O` (stereo unspecified), the molecule was called inactive in assay [7], in [4] and in assay [9].

Take `O=c1[nH]c2ccc(S(=O)CCN3CCC(Cc4ccc(F)cc4)CC3)cc2o1` (stereo unspecified): the AC50 is 2.51 µM (active) in assay [15], 13.5 µM (active) in assay [6], 0.522 µM (active) in assay [1] and 1.23 µM (active) in [2].

As to `CN(C)c1ccc(N=NS(=O)(=O)O)cc1`, the molecule was classed as inactive in [8] and in assay [18]. In addition, the concentration at half-maximal activity (AC50) in assay [3] was 0.656 µM (active).

Take `C=CCCCCCCCCC(=O)O`: in assay [16], the call was inactive.
